Measurements taken from PubChem BioAssay AID602440 (Sanford-Burnham Center for Chemical Genomics, 2012).
Hit rate of the full screen: of about 360,000 compounds, about 2,300 (0.64%) were called active. This excerpt belongs to a sample that is enriched for actives. Values without a mark were called inactive. Rule as the data show it: active = inhibition mostly above about 40% (no sharp cut-off); inactive = mostly below about 27%.

target: Sentrin-specific protease 8 (Homo sapiens) (UniProt Q96LD8); experiment: blockers of SENP8 deneddylase activity – biochemical, fluorescence, Nedd8 protein substrate, uHTS, primary screen (AID 602440); conditions: recombinant SENP8, Nedd8 substrate fluorescence; at 20 µM; stronger effect = higher value
Sequence (Q96LD8 whole entry, looked up): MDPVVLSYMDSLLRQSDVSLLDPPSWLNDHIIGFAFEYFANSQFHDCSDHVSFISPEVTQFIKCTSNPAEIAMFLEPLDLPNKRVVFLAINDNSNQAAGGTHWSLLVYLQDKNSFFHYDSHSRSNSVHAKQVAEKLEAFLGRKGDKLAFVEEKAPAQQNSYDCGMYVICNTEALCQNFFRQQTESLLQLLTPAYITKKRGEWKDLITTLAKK

| Structure (SMILES) | inhibition |
| --- | --- |
| N#Cc1cccc(NC(=O)c2cc(C3CCCCN3C(=O)CCc3ccccc3)on2)c1 (configuration not stated) | 8.1% |
| COc1ccc(S(=O)(=O)Nc2ccc3cn[nH]c3c2)cc1[N+](=O)[O-] | 45.4% (active) |
| NC(=O)C1CC(=O)N(c2ccc(OCC(=O)NCc3ccccc3)cc2)C1 (configuration not stated) | 5.3% |
| O=C(Nc1cc2c3c(c1)C1CCCC1CN3CC1CCCC21)c1ccc([N+](=O)[O-])cc1 (configuration not stated) | 40.6% (active) |
| CCOC(=O)c1ccc(N2C(=O)CC(N3CCN(C(=O)c4ccccc4)CC3)C2=O)cc1 (configuration not stated) | 2.8% |
| O=C1c2ccccc2C(=O)C1c1ccccc1 | 4.5% |
| CN(C)CCCn1c(SCCN2C(=O)c3ccccc3C2=O)nc2ccccc2c1=O | 2.7% |
| O=[N+]([O-])c1ccc(N2CCSCC2)cc1O | 57% (active) |
| COc1ccc2[nH]c(=O)c(CN(Cc3cccnc3)S(=O)(=O)c3ccccc3F)cc2c1 | -316% |
| COC(=O)Cn1c2ccc(C)cc2c2nc(C)sc21 | 65.4% (active) |
| OCC1(Cc2ccccc2)CCN(Cc2cc3ccccc3o2)CC1 | 3.7% |
| CCCCN1CC(C)(C)[C@H](CC(=O)Nc2ccc(Br)cc2)C1=O | 15.8% |
| O=C1Nc2c(Br)cc(Br)cc2C1(O)N1CCOCC1 (configuration not stated) | 60.2% (active) |
| CC(C)C(NC(=O)c1c(F)cccc1F)C(=O)NCc1ccncc1 (configuration not stated) | -7.7% |
| CC1CN(C(=O)c2ccccc2NS(=O)(=O)c2cccc([N+](=O)[O-])c2)CC(C)O1 (configuration not stated) | 4.5% |
| O=C(N=C1SC2CS(=O)(=O)CC2N1Cc1ccccc1)c1ccccc1 (configuration not stated) | 13.8% |
| C[C@H](NC(=O)c1ccccc1Cl)C(=O)OCC(=O)N1CCN(c2ccccc2)CC1 | 12.8% |
| CN(C)C(=O)c1cccc(-c2cnc3c(NC=O)cc(-c4ccc(C(=O)N5CCOCC5)cc4)cn23)c1 | -177% |
| O=[N+]([O-])c1ncc(Br)cc1Nc1ccccc1 | 22.6% |

| Structure (SMILES) | inhibition |
| --- | --- |
| CCOC(=O)CNC(=O)/C=C/c1c(Cl)cccc1Cl | 16.6% |
| CC(=O)Nc1ccc(OCCC[n+]2cccc(C(=O)[O-])c2)cc1 | 7.7% |
| Cc1cc(C)nc(N2C(=O)CC(Cc3ccccc3)C2=O)n1 (configuration not stated) | 2.8% |
| Cc1cccc(S(=O)(=O)N(C)C[C@H]2OCc3cnnn3CCCC(=O)N([C@@H](C)CO)C[C@H]2C)c1 | 14.1% |
| O=C(c1cccnc1)N(c1cc2sc(=O)oc2c2ccccc12)S(=O)(=O)c1ccccc1 | 7.7% |
| CCCc1nc(SCC(=O)Nc2ccccc2OC)c2c(=O)n(C)c(=O)n(C)c2n1 | 10.5% |
| COc1cc(CN2CCCN(C)CC2)c([N+](=O)[O-])cc1OC | 11.8% |
| Cc1ccnc(N2CCN(C(=O)CSc3nc4ccccc4nc3N3CCCCC3)CC2)c1 | -63.3% |
| Clc1ccc(C2[C@H]3CN(CC4CCCCC4)[C@H](c4ccccc4)C34CC2(c2cccnc2)C4)cn1 (some centres not stated) | 7.6% |
| Cc1cccc(C)c1NC(=O)C(c1cccc2ccccc12)n1c(=O)c(-c2ccco2)nc2ccccc21 (configuration not stated) | -458% |
| O=C(NCc1ccccc1)C(=O)NCC1OCCN1S(=O)(=O)c1ccc(Br)cc1 (configuration not stated) | 0.6% |
| COc1ccc(C(=O)N(CCN2CCOCC2)CC(=O)NC2CCCC2)cc1OC | -1.7% |
| O=C1[C@@H](c2ccccc2)[C@@H](c2ccccc2)N1c1cccnc1 | -26.4% |
| Cc1c(NS(=O)(=O)c2cccc(C(=O)Nc3ccc(SC(F)F)cc3)c2)c(=O)n(-c2ccccc2)n1C | -1.9% |
| CN(C(=O)c1cccc(NC(=O)Cc2ccc([N+](=O)[O-])cc2)c1)C1CCC1 | 19.5% |
| Cc1cc(NC(=O)CCC(=O)N(Cc2ccccc2)C(C(=O)NC2CCCC2)c2ccc(C)o2)no1 (configuration not stated) | 1.5% |
| Nc1cccc(S(=O)(=O)Nc2ccc(SC(F)F)cc2)c1 | 5.2% |
| CCc1ccccc1NC(=O)c1ccc2c(c1)CCN2S(C)(=O)=O | 22.2% |
| COc1ccc(/C=C2/C(=O)N(c3ccccc3)N=C2C)c(OC)c1 | 53.8% (active) |

| Structure (SMILES) | inhibition |
| --- | --- |
| O=C(CN(C(=O)CNC(=O)c1cccs1)c1cccc(F)c1)NC1CCCCC1 | 11.2% |
| CC(C)Cc1nnc(NC(=O)CCC(=O)Nc2ccc3cn[nH]c3c2)s1 | 42.9% (active) |
| O=C(c1ccccc1F)N(Cc1ccccc1)Cc1ccccc1 | 7.7% |
| COc1ccc(N2CCC(CNC(=S)Nc3c(C)cccc3C)C2)cc1 (configuration not stated) | 9.9% |
| O=[N+]([O-])c1c(NCCO)cc(Sc2nc3ccccc3s2)c2nonc12 | 75.9% (active) |
| COc1ccc(C(C(=O)NC2CCCCC2)N(C(=O)Cc2c[nH]c3ccccc23)c2ccccc2)cc1OC (configuration not stated) | -12.6% |
| O=C1c2ccccc2C(=O)C1C(=O)C1CC1 | 37.6% (active) |
| Cc1cc(C)n2nc(C(=O)OCC(=O)N(C)CC(=O)Nc3ccc(F)cc3)nc2n1 | 3.2% |
| CC(OC(=O)Cc1ccc(F)cc1)C(=O)N1CCc2ccccc21 (configuration not stated) | -2.8% |
| COc1ccc([C@H]2N[C@]3(CCCN(Cc4ccco4)C3=O)[C@H]3C(=O)N(C)C(=O)[C@@H]23)cc1 | -14% |
| Cc1ccc(S(=O)(=O)N/N=C(\c2ccccc2)C2CC2)cc1 | 3.3% |
| COC(=O)c1ccccc1NC(=O)C1CCN(C(=O)N2CCOc3ccccc32)CC1 | -37.2% |
| O=P(O)(CP(=O)(c1ccccc1)c1ccccc1)c1ccccc1 | 10.2% |
| O=C(c1cccc(F)c1)N1CCN(c2ccc([N+](=O)[O-])c3cccnc23)CC1 | 41.3% (active) |
| O=C(c1ccc(S(=O)(=O)NCc2ccco2)cc1)N1CCN(c2ccccc2)CC1 | 17.9% |
| COc1ccc2c(c1)N(C)/C(=C1/SC(=S)N(NC(C)=O)C1=O)S2 | 1.5% |
| CCOC(=O)C/C(C)=N\Nc1ccc([N+](=O)[O-])cc1[N+](=O)[O-] | 23.3% |
| COc1ccc(NC(=O)CN(C)C(=O)c2ccc(NC3CC3)c([N+](=O)[O-])c2)cc1 | 33.7% |
| CC1(C)CC(=O)C(N=Nc2c(F)cccc2F)=C(O)C1 | 24.6% |
